High-throughput results: PubChem BioAssay, National Center for Advancing Translational Sciences (NCATS)
p53 reactivator: restores transcriptional activity of mutant p53; Potency, µM (doses to about 92.2 µM), inactives show at the top dose activity change, positive = activation, actives largely listed as activators; 320,000 tested, 0.063% active; H1299 p53-A138V BP100-luciferase reporter, luminescence, 24 h; note: potency is the fitted concentration of half-maximal effect; % of control where 0% means no effect; nearly all actives have a fitted effect of over 45% in size
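H1299 (p53-null), stable ts p53-A138V + BP100-Luc; 1000 cells/well, Opti-MEM/10% FBS; cpd 4 pt, 1:5; 24 h, 37 deg C, 5% CO2; detection reagent 10 min RT; luminescence.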
ASM inhibitor: human S-ASM enzyme inhibition. placental ASM, HMU-PC fluorogenic substrate, 60 min. Potency, µM (top dose mostly 57.5 µM), inactives show at the highest dose activity change, negative = inhibition, hits mostly inhibitors. P17405. 340,000 tested, 0.006% active; note: potency is the fitted concentration of half-maximal effect
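Human placenta-derived ASM preincubated with compound 10 min at room temperature, then reacted with 9 uM (final) fluorogenic HMU-PC substrate for 60 min at 37 C. Stop solution raises pH to 10; fluorescence read at Ex 386/Em 447 nm.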
Mm-Cpn inhibitor: inhibitors of Methanococcus maripaludis chaperonin TRiC (MmCpn); purified Mm-Cpn ATPase, ADP Transcreener TR-FRET; Potency, µM (series often up to 76.9 µM), for the others: at the top dose activity, negative = inhibition, actives largely listed as inhibitors; 330,000 tested, 0.031% active; note: potency is the fitted concentration of half-maximal effect; % is set by controls: 0 for no effect and ±100 for the full control effect; nearly all actives have a fitted effect of over 80% in size
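Measured: ADP formation by purified Mm-CPN. Conditions: 25 nM protein, 10 uM ATP, Tris pH 7.4 with Mg2+, K+ and DTT, 37°C for 30 min. Detection: Transcreener HTRF after 30 min at room temperature.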
hERG WT inh: KCNH2 (human, wildtype) channel inhibition. Q12809. U2OS, BacMam KCNH2, thallium flux FluxOr; stronger effect = lower value. activity change, % at 1.84 µM. 340,000 tested, 0.37% active. AID 720551;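 active = maximum activity change below -70%; inconclusive = maximum activity change between -70% and -50%; inactive = maximum activity change above -50%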; note: % is set by controls: 0 for no effect and ±100 for the full control effect
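U2OS cells transduced with wild-type KCNH2 virus are loaded with FluxOr dye for 45 min, and thallium flux is measured in kinetic reads before and after stimulation buffer. Rate constants are normalized to DMSO controls.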
uPA surface inh: inhibitors of cell surface uPA generation; cell surface uPA generation assay, qHTS; Potency, µM (highest dose often 38.3 µM), for inactives: at the highest dose activity change, negative = inhibition, most hits filed as inhibitors; 330,000 tested, 0.31% active; active = well fitted inhibition curve with a large enough effect; inconclusive = small, poorly fitted or top-dose-only effect; inactive = no such curve, though single readings can be large or run the other way; tested in mouse RAW 264.7 cells; note: potency is the fitted concentration of half-maximal effect; % is set by controls: 0 for no effect and ±100 for the full control effect; nearly all actives have a fitted effect of over 55% in size
KCNH2 3.1 block: KCNH2 3.1 (human) potassium channel inhibition | activity change, % (tested at about 1.8 µM) | AID 720553 | 340,000 tested, 0.95% active | U2OS KCNH2 3.1, thallium flux FluxOr; stronger effect = lower value;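 active = maximum activity change below -70%; inconclusive = maximum activity change from -70% to -50%; inactive = maximum activity change above -50%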;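 note: thallium influx rate constant from kinetic fluorescence after stimulation buffer; % is set by controls: 0 for no effect and ±100 for the full control effect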
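Thallium flux via FluxOr fluorescence (Red40 quencher, 45 min loading) in U2OS cells virally expressing the KCNH2 3.1 isoform (1.77 x 10^8 /mL virus, overnight at 37 C). Rate constants from 2-min kinetic reads post-stimulation, normalised to positive and negative controls.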
Starred values were filed as active, the others as inactive; i = inactive; ? = inconclusive; · = not tested or not shown. An excerpt weighted towards active compounds, which were near 1.4% of everything screened. Unless noted, calls come from the whole dose curve; as a rule, active = well fitted curve in the direction sought with a large enough effect; inconclusive = small, poorly fitted or top-dose-only effect, or another doubt; inactive = no such curve, though single readings can be large; an effect the other way counts as inactive or inconclusive.

SMILES | p53 reactivator | ASM inhibitor | Mm-Cpn inhibitor | hERG WT inh | uPA surface inh | KCNH2 3.1 block
O=C(O)C1C2C=CC(C2)C1C(=O)NCCCn1ccnc1 (stereo not given) | -2.0% | 0.3% | -1.6% | 1.2 | 4.8% | 2.6
COc1ccc(CCN(C)C2CCCN(S(=O)(=O)c3ccc(C)cc3)C2)cc1OC (stereo not given) | · | 1.7% | 0.8% | -30.7 | 0.0% | -83.4*
O=C(Cc1ccc(NC(=O)C2CCN(C(=O)C3CC3)CC2)cc1)Nc1ccc(C(=O)N2CCOCC2)cc1 | · | -6.5% | · | 2.6 | -16.8% | -2.5
O=S(=O)(c1ccccc1)N1CCCc2ccccc21 | -2.9% | · | 1.2% | · | · | ·
C=CCn1c2ccccc2c(=O)c2cc(C#CC3(O)CCCCC3)ccc21 | · | i | -9.6% | 1.5 | ? | -2.9
Cc1ccc(Cl)cc1N1CCN(CC(O)COC(C)C)CC1 (stereo not given) | 0.2% | 4.5% | -0.5% | 28.4 | 6.9% | -77.2*
CCC1(OC(=O)CN(C)C)C(=O)OCc2c1cc1n(c2=O)Cc2cc3c(N)cccc3nc2-1 (stereo not given) | · | 2.9% | · | 9.6 | -13.2% | 19.4
CC1/C(=N/O)C(CN(C)C)C2CC1C2(C)C (stereo not given) | -8.4% | 3.2% | 0.7% | -291.4* | 4.0% | 12.3
COc1cccc(NC(=O)c2cnn(-c3ccccc3)c2C)c1 | -26.0% | 0.9% | -0.4% | 4.7 | 10µM* | 6.6
CN(C)S(=O)(=O)c1ccc(Cl)c(NC(=O)CN2C(=O)NC(C)(C3CC3)C2=O)c1 (stereo not given) | -0.3% | -0.1% | -0.8% | -6.0 | 5.62µM* | -2.5
COc1cc(/C=N/Nc2nncn2/N=C/c2ccc(O)c(OC)c2)ccc1O | 13.8% | 2.6% | 4.7% | -18.5 | -14.9% | 6.3
O=C(NCCCCNCCCNC(=O)c1ccccc1)c1ccccc1 | -4.5% | -3.0% | -0.7% | 9.3 | 8.0% | 5.7
COCCSc1ccccc1C(=O)N1CCOCC1 | 0.8% | 3.5% | -1.8% | -3.8 | · | -85.6*
Cc1ccc(/C=N/NC(=O)c2cc3c(s2)CCCC3)o1 | 9.5% | -2.2% | 1.1% | 9.2 | -11.2% | 8.2
O=C(/C=C/c1ccccc1)NC(=O)c1ccccc1O | 28.2µM* | 4.9% | 1.2% | -17.8 | -26.7% | 4.3
COc1ccccc1/C=C/C(=O)OCC(=O)N1CCN(S(=O)(=O)c2ccc(C)cc2C)CC1 | -10.8% | -0.9% | -2.0% | -2.2 | -2.9% | -3.2
O=C(NCc1ccccn1)c1ccccc1OCc1ccc(F)cc1 | -4.6% | 6.0% | 0.8% | 0.0 | -3.4% | -101.2*
COc1ccc(CN2C(=S)NC(C)(C)CC2(C)O)cc1 (stereo not given) | -2.0% | 0.4% | -0.3% | -141.7* | 0.2% | 15.7
COCc1c(C(=O)OCC(=O)NCCN2C(=O)CSC2=O)oc2ccccc12 | 2.1% | 4.1% | 0.2% | -120.0* | -4.5% | 8.0
Cc1c(Cl)cccc1NS(=O)(=O)c1ccc(-c2ccc(=O)[nH]n2)o1 | -2.7% | 2.2% | -0.6% | -7.8 | 4.8% | 2.1
Cc1cccc(Nc2nc(N)nc(CN3CCN(Cc4ccc5c(c4)OCO5)CC3)n2)c1 | 2.9% | 6.8% | -3.2% | -26.1 | · | -109.9*
O=C(N1CCOCC1)N(Cc1cccs1)C1CCCC1 | -0.7% | 4.2% | -2.7% | -17.5 | -8.6% | -79.9*
O=c1ccc(N=Nc2ccccc2)ccc1O | ? | -8.3% | 3.3% | -18.2 | -4.2% | 8.5
CCOc1ccc(CC(=O)N2CCC3(CC2)NCCc2[nH]cnc23)cc1 | 12.2% | 1.5% | -2.4% | -9.6 | -15.0% | -3.5
Cc1cccnc1NC(=O)c1cccc(S(=O)(=O)NCc2ccccc2)c1 | 1.7% | -1.7% | -0.5% | 0.2 | 2.3% | 7.1
